Z-score and composite z-score data for five compounds are collected here from PubChem BioAssay.

The source made the active and inactive calls. Unless noted, how the calls were made is not given here.

Test [1] can be described thus: compound effects on lung adenocarcinoma cell viability – A549, calcein-AM fluorescence, 48 h, basal, profiling panel (AID 1162). Further: test concentration not given here. The conditions noted are these: higher = more signal.
Test [2] is described as follows: compound effects on differentiated 3T3-L1 adipocyte viability – cell-based, 3T3-L1 adipocytes, calcein-AM fluorescence, 48 h, basal, profiling panel (AID 1163). Further: test concentration not given here. Conditions: 3T3-L1 adipocytes viability, higher = more signal.
Test [3] is described as follows: compound effects on hepatocellular carcinoma cell viability – HepG2, calcein-AM fluorescence, 48 h, basal, profiling panel (AID 1164). Further: test concentration not given here. The conditions noted are these: higher = more signal.
Test [4] in a line: compound effects on multiple myeloma cell viability – MM1S, calcein-AM fluorescence, 48 h, basal, profiling panel (AID 1165). Further: test concentration not given here. Conditions: higher = more signal.
Test [5] in a line: calcein-AM signal in unstimulated myeloma cells – cell-based, calcein-AM fluorescence, 48 h, PK04 Diversity Set, profiling panel (AID 1166).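 Further: cells grown under basal conditions without added stimulus; test concentration not given here.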 The conditions noted are these: RPMI8226 myeloma viability, higher = more signal.
The nature of test [6]: JC-1 mitochondrial signal, unstimulated HepG2 cells – cell-based, JC-1 fluorescence, 24 h, 100 nL compound, profiling panel (AID 1167). Further: test concentration not given here. The conditions noted are these: HepG2 mitochondrial potential, higher = more signal.
Test [7] is described as follows: JC-1 mitochondrial signal, unstimulated adipocytes – cell-based, JC-1 fluorescence, 3T3-L1 adipocytes, 24 h, 100 nL compound, profiling panel (AID 1168). Further: test concentration not given here. The conditions noted are these: JC-1 mitochondrial fluorescence, higher = more signal, called active from +8 up or from −8 down.
A short description of test [8]: JC-1 mitochondrial signal, unstimulated myeloma cells – cell-based, JC-1 fluorescence, RPMI8226, 24 h, 100 nL compound, profiling panel (AID 1169). Further: test concentration not given here. Conditions: JC-1 mitochondrial potential fluorescence, higher = more signal.
The nature of test [9]: JC-1 mitochondrial signal, unstimulated MM1S myeloma – cell-based, JC-1 fluorescence, 24 h, 100 nL compound, profiling panel (AID 1170). Further: test concentration not given here. The conditions noted are these: MM1S mitochondrial potential, higher = more signal.
A short description of test [10]: resazurin metabolic signal in A549 cells – cell-based, resazurin fluorescence, 24 h, PK04 Diversity Set, profiling panel (AID 1171). Further: test concentration not given here. The conditions noted are these: A549 viability, higher = more signal, called active from +8 up or from −8 down. On the technique in general: Alamar Blue is a resazurin reagent that responds to reducing activity.
A short description of test [11]: resazurin metabolic signal in HepG2 cells – cell-based, resazurin fluorescence, 24 h, PK04 Diversity Set, profiling panel (AID 1172). Further: test concentration not given here. Conditions: HepG2 viability, higher = more signal.
The nature of test [12]: budding yeast growth changes without added modifier – OD600, strain BY4716, 24 h, basal condition, primary screen (AID 1173). The conditions noted are these: S. cerevisiae BY4716 growth, OD600, 24 h; higher = more signal, called active from +8 up or from −8 down.
A short description of test [13]: viability profiling in MM1S myeloma cells – cell-based, resazurin fluorescence, basal, 24 h, PK04 Diversity Set, profiling panel (AID 1174). Further: test concentration not given here. Conditions: higher = more signal, called active from +8 up or from −8 down.
Test [14] has as its target Dihydroorotate dehydrogenase (quinone), mitochondrial (Plasmodium falciparum (isolate 3D7)) (UniProt Q08210). The test is described as follows: inhibition of P. falciparum DHODH – biochemical, C-terminal His tag, absorbance 600 nm, primary screen (AID 1175).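 Further: recombinant parasite enzyme with a five histidine tag at its C terminus; test concentration not given here.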 The conditions noted are these: PfDHODH enzyme, DCIP absorbance 600 nm; higher = more signal, called active from +8 up or from −8 down.

Test [15] in a line: inhibition of PAO1 biofilm formation – strain PAO1, LB-PBS medium, absorbance 600 nm, primary screen (AID 1176). Further: test concentration not given here. Conditions: P. aeruginosa PAO1 growth/biofilm, A600, 12 h; higher = more signal.
Test [16] is described as follows: growth modulation of vineyard yeast isolate – strain RM11-1a, OD600, basal, 24 h, primary screen (AID 1177).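 Further: cultures grown under basal conditions with no added stressor; test concentration not given here.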 Conditions: S. cerevisiae RM11-1a growth, OD600, 24 h; higher = more signal, called active from +8 up or from −8 down.
Test [17] can be described thus: growth of efflux-deficient E. coli DRC39 – strain DRC39, OD650, 24 h, E. coli filamentation inducers, primary screen (AID 1178).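 Further: growth measured as culture turbidity by optical density at 650 nm; test concentration not given here.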 The conditions noted are these: E. coli DRC39 acrAB, higher = more signal, called active from +8 up or from −8 down.
The nature of test [18]: growth of efflux-deficient E. coli DRC39 – strain DRC39, OD650, 48 h, E. coli filamentation inducers, primary screen (AID 1179).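 Further: screen aims at cell division blockers that make cells filament.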 Conditions: E. coli DRC39 delta-acrAB growth, higher = more signal, called active from +8 up or from −8 down.
The nature of test [19]: viability profiling in RPMI8226 myeloma cells – cell-based, resazurin fluorescence, basal, 24 h, PK04 Diversity Set, profiling panel (AID 1180).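 Further: RPMI8826 multiple myeloma cell line at 5000 cells per well; test concentration not given here.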 Conditions: higher = more signal.
Test [20] addresses E3 ubiquitin-protein ligase XIAP (Homo sapiens) (UniProt P98170). The experiment in a line: small molecules binding XIAP protein – biophysical, small-molecule microarray, fluorescence 635 nm, primary screen (AID 1181).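 Further: score merges 667 nm emission and signal to noise over triplicate slides.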 The conditions noted are these: higher = more signal.

Sequence of E3 ubiquitin-protein ligase XIAP (Homo sapiens) (P98170 whole entry, looked up): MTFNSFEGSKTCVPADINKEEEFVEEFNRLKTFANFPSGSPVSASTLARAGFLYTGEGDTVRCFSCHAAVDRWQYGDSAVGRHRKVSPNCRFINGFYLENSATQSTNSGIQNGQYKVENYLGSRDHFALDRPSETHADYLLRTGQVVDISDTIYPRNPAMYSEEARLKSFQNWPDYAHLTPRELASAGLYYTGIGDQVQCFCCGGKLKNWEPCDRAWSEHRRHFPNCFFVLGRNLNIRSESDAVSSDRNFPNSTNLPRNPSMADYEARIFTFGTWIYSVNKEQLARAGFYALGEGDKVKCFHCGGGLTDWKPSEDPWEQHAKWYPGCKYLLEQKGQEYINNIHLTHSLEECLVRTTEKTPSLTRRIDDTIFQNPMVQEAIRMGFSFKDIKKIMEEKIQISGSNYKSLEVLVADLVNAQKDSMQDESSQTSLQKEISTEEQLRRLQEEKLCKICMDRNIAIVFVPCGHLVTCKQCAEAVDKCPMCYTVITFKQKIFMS
Sequence of Dihydroorotate dehydrogenase (quinone), mitochondrial (Plasmodium falciparum (isolate 3D7)) (Q08210 whole entry, looked up): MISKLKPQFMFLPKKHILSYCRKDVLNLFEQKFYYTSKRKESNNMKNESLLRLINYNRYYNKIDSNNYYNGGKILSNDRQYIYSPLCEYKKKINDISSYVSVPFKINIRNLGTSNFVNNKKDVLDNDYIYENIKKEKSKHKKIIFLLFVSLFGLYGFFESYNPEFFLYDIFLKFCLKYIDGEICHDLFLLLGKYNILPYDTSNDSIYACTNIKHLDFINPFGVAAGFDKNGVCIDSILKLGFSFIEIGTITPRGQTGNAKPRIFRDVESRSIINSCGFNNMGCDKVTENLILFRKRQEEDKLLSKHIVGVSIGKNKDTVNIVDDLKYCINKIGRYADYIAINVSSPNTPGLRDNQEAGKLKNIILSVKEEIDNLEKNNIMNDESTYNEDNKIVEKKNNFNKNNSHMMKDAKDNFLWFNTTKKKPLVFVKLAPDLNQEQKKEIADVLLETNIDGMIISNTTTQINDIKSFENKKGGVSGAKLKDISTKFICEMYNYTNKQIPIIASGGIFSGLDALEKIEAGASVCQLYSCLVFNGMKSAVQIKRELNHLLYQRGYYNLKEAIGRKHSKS

With `CON=C1c2cc(OC)ccc2O[C@H](c2cccc(OC)c2)[C@H]1O`, the z-score in test [1] was 0.744; in test [2], 0.448; in test [3] it was -0.743; in [4] it was -0.416; in [5], 0.53; in test [6] it was 0.181. The z-score in [7] is -0.672 (inactive); in [8], -0.0443; in test [9], 1.39; in test [10], -0.124 (inactive); in test [11], 0.291; in test [12], -5.98 (inactive). In addition, the z-score is 0.322 (inactive) in [13]; -0.455 (inactive) in [15]; -0.175 (inactive) in test [16]; 0.489 (inactive) in test [17]; 0.957 (inactive) in [18]; 0.411 in test [19]. The results for the composite z-score in test [14] and in test [20] were -0.469 (inactive) and 0.418, respectively.

In the case of `CC(=O)OC[C@H]1O[C@H](CCON=C(C)C)C=C[C@@H]1OC(C)=O`, the z-score in [1] is 0.191; in test [2], 0.0363; in [3], -0.0004; in [4] it was -0.719; in test [5], -1.12; in test [6], -0.331. The z-score in test [7] is -0.681 (inactive); in test [8] it was 0.636; in test [9], -0.57; in test [10], -0.426 (inactive); in test [11], -0.97; in test [12], 0.421 (inactive). Moreover, the z-score was -0.54 (inactive) in test [13]; 0.265 (inactive) in test [15]; 0.404 (inactive) in test [16]; 0.795 (inactive) in test [17]; -0.844 (inactive) in [18]; -0.0326 in test [19]. Besides, the composite z-score was -0.0136 (inactive) in test [14] and -0.102 in test [20].

With `O=C1[C@H]2CCn3c(=O)n(Cc4cc5c(cc4Cl)OCO5)c(=O)n3[C@H]2[C@H](O)[C@@H]2O[C@H]12`, the z-score was 0.173 in [1]; -0.124 in [2]; -0.0111 in test [3]; -1.72 in test [4]; -0.518 in test [5]; 0.039 in [6]. For the same compound, the z-score in test [7] was -0.275 (inactive); in test [8], 0.177; in test [9] it was -0.744; in [10] it was -0.963 (inactive); in test [11], -0.581; in test [12] it was -0.0756 (inactive). Further, the z-score in test [13] was -1.3 (inactive); in test [15], -0.838 (inactive); in test [16], 0.533 (inactive); in test [17], 0.552 (inactive); in [18], 0.669 (inactive); in test [19] it was -1.3. In addition, the composite z-score in test [14] is -0.877 (inactive); in [20], -0.146.

As for `CCN1C(C)=C(C(=O)OC)[C@@H](c2ccccc2)N2C(=O)[C@](O)(C(=O)OC)CC(C(C)=O)=C12`, the z-score was 0.836 in test [1]; -0.697 in test [2]; 0.634 in [3]; 0.339 in test [4]; 0.791 in test [5]; 0.93 in test [6]. Further, the z-score is 0.935 (inactive) in test [7]; 0.138 in test [8]; 0.146 in [9]; -0.256 (inactive) in test [10]; -0.0348 in [11]; -1.38 (inactive) in test [12]. In addition, the z-score in test [13] was 0.136 (inactive); in test [15], -0.242 (inactive); in [16], -0.695 (inactive); in [17], 0.538 (inactive); in [18] it was 0.866 (inactive); in [19], -0.11. For the same compound, the results for the composite z-score in test [14] and in test [20] were -1.27 (inactive) and 0.0264, respectively.

Turning to `COCOc1ccc(Br)cc1C(=O)C=Cc1ccc2c(c1)OCO2`, the z-score was -0.206 in test [1]; -0.342 in [2]; -2.2 in test [3]; -3.48 in test [4]; -3.81 in test [5]; 1.28 in test [6]. The z-score in test [7] is 0.0274 (inactive); in test [8], -1.12; in test [9], -2.71; in test [10], -1.56 (inactive); in [11] it was -2.37; in test [12], -3.33 (inactive). Moreover, the z-score was -3.86 (inactive) in test [13]; 1.01 (inactive) in test [15]; 0.616 (inactive) in [16]; 0.725 (inactive) in test [17]; 0.253 (inactive) in test [18]; -3.36 in [19]. In addition, the composite z-score in test [14] was -1.1 (inactive); in test [20], -0.0076.
